Source: PubChem
This is a sample that favours compounds with a hit; in the whole collection about 3.4% have one here.
FXN GAA850 act = activators of GAA850 frataxin (FXN) promoter. HEK293 lucGAA850 FXN promoter luciferase reporter, 24 h; percent of 10 µM SAHA response. activation, % at 6 µM. 0.56% of 360,000 active;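 active = activation above the average of all compounds screened plus 3 SD, cutoff fixed separately per campaign, cut at about 7.5% in these data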;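 also: 0% = DMSO wells and 100% = 10 µM SAHA wells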
SMARCA2 activ = increases SMARCA2 function in MMTV reporter cells; MG213 cells, MMTV-luciferase reporter, dexamethasone, overnight; activation, % at 9.1 µM; 1% of 370,000 active; in the data active = activation above about 7.8%;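 also: 0% = vehicle wells and 100% = reference activator wells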
PG9 binder = binds the HIV-1 gp120 antibody PG9; TR-FRET gp120-PG9 antibody binding; 0.43% of 360,000 active; inhibition, % at 6.7 µM; AID 624416; in the data active = inhibition above about 8.5%
HSP90 inh = HSP90 refolding inhibition in rabbit reticulocyte lysate; luciferase refolding luminescence, 3 h; inhibition, % at 5.6 µM; 0.91% of 290,000 active;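 active = inhibition above the screen-wide mean plus 3 SD, computed separately per campaign, cut at about 16% in these data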;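 also: 0% = DMSO wells and 100% = 60 µM geldanamycin wells; inhibitors lower the luminescence because luciferase stays unfolded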
AI-2 QS mod = modulators of Vibrio harveyi AI-2 quorum sensing system; Vibrio harveyi JMH597 AI-2 luminescence/OD600 ratio, 9 h; active compounds read low; strain lacks LuxN and CqsS sensors; 0 = neutral-control median; activity change, % at 7.5 µM; 0.4% of 300,000 active; in the data active = activity change below about -75%, passing the limit was not always enough;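 also: luminescence divided by OD600 gain over 9 h not by final OD600 alone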
HSF1 inh = HSF1 inhibition. activity change, negative = inhibition, % at 7.5 µM (by protocol). NIH3T3-HGL HSE-luciferase, MG132-induced, luminescence 8 h; active compounds read low. 0.77% of 300,000 active;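 active = more than half of replicate wells show activity change below -50%, luminescence cut by over half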;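 also: luciferase reports HSF-1 transcriptional activity via heat shock element; 0% = median of DMSO wells and -100% = zero luminescence signal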
HSP90 confirm = HSP90 inhibition, confirmation assay | AID 1846 | 64% of 2,300 active | shares compounds with HSP90 inh | rabbit reticulocyte lysate, luciferase refolding luminescence, 3 h | inhibition, % at 5.9 µM; in the data active = inhibition above about 18%;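 also: 0% = vehicle wells and 100% = reference inhibitor wells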
FLuc counter = blocks native firefly luciferase in HSP90 counter-screen | shares compounds with HSP90 inh | purified native firefly luciferase, luminescence | inhibition, % at 5.9 µM | 48% of 2,300 active | AID 1847;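 active = inhibition above the mean inhibition of all tested sample wells plus 3 SD, cut at about 10% in these data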;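 also: 0% = DMSO with luciferase and 100% = wells lacking luciferase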
Target sequence (P08659 whole entry, looked up): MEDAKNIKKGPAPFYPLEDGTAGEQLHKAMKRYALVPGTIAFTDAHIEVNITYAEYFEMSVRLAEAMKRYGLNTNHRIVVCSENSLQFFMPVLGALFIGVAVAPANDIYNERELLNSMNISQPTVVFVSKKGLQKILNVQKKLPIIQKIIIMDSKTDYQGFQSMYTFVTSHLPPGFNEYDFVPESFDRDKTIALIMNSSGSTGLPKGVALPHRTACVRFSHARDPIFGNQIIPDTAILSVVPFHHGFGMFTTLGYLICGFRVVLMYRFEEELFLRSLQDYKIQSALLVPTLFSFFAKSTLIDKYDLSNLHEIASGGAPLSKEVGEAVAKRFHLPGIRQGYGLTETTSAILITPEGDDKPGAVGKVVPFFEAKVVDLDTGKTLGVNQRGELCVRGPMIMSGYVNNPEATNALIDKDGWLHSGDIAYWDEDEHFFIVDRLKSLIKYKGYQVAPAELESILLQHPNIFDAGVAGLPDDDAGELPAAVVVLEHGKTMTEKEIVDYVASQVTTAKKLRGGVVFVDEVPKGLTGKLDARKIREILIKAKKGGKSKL
JMH597 growth = retest: inhibitors of Vibrio harveyi JMH597 growth | shares compounds with AI-2 QS mod | OD600 absorbance, 9 h; lacks LuxN and CqsS sensors | growth inhibition, % at 7.5 µM | 1% of 750 active;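 active = every replicate shows growth inhibition above 50%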
BB721 lum counter = retest counter-screen: luminescence loss in constitutive-on quorum sensing strain BB721; Vibrio harveyi BB721 luminescence, 9 h; 95% of 750 active; inhibition, % at 7.5 µM; shares compounds with AI-2 QS mod; AID 2727;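 active = inhibition above about 80% in every replicate, not just on average, limit read from the data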
BB721 growth = retest: inhibitors of Vibrio harveyi BB721 growth; shares compounds with AI-2 QS mod; growth inhibition, % at 7.5 µM; 3% of 750 active; AID 2728; OD600 absorbance, 9 h;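 active = every replicate shows growth inhibition above 50%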
JMH597 AI-2 mod = Vibrio harveyi AI-2 signaling luminescence modulation – JMH597 strain, confirmation; 97% of 750 active; inhibition, % at 7.5 µM; AID 2736; Vibrio harveyi JMH597 AI-2 quorum sensing luminescence, 9 h; luxN and CqsS knockout, AI-2 only; shares compounds with AI-2 QS mod;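 active = every replicate shows more than 75% inhibition of signal versus neutral control wells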
GAA30 FXN cntr = activates GAA30 frataxin promoter, counter-screen for GAA850 activators; activation, % at 6 µM; HEK293 lucGAA30 FXN promoter luciferase, 24 h; DMSO = 0%, 5 µM ipriflavone = 100%; shares compounds with FXN GAA850 act; 66% of 1,900 active;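 active = mean activation above the mean of solvent-only control wells plus 3 SD, cut at about 22% in these data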;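 also: counterscreen of GAA850 promoter hits where activity marks nonselective or luminescence artifacts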
FXN GAA850 conf = GAA850 FXN promoter activation confirmation | HEK293 lucGAA850 FXN promoter luciferase reporter, 24 h; 100% = activation by SAHA | shares compounds with FXN GAA850 act | 86% of 1,900 active | activation, % at 6 µM;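 active = mean activation above a set limit taken from the primary screen, cut at about 8% in these data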;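 also: 0% = DMSO wells and 100% = 10 µM SAHA wells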
An asterisk follows results filed as active; x = no result shown.

SMILES | FXN GAA850 act | SMARCA2 activ | PG9 binder | HSP90 inh | AI-2 QS mod | HSF1 inh | HSP90 confirm | FLuc counter | others
CCCCNC(=O)c1c(N)n(CCCOC)c2nc3ccccc3nc12 | -2.6 | -3.9 | 1.2 | 7.8 | 14.8 | 5.2 | x | x
COC1CC=C2CCN3CCC4=C(CC(=O)OC4)C23C1 (configuration not stated) | x | -2.4 | 2.9 | x | x | x | x | x
CCOc1cc(/C=C2\C(=O)NC(=O)N(CCc3ccc(F)cc3)C2=O)ccc1O | -0.2 | -0.2 | -2.1 | 38.0* | 31.0 | -1.8 | 6.7 | 7.8
Cc1ccc(OCCOc2cccc(C=C3C(=O)NC(=O)NC3=O)c2)c(C)c1 | 3.2 | 4.0 | 0.6 | 23.4* | 16.1 | -10.2 | 39.3* | 17.0*
O=C1CC(c2cccnc2)=NN1c1ccccc1 | -0.1 | -5.3 | -6.0 | 28.1* | 28.5 | -0.8 | 3.1 | 0.1
Cc1ccsc1C(=O)C1CCCN(Cc2ccn[nH]2)C1 (configuration not stated) | -0.1 | 4.1 | -0.2 | -0.5 | 17.8 | -4.2 | x | x
O=C1NC(=O)N(c2ccccc2)C(=O)/C1=C/C=C/c1ccco1 | 5.7 | 4.8 | -2.9 | 1.9 | 12.4 | 8.3 | x | x
COC(=O)CCCC(NC(=S)N1CC2C[C@@H](C1)Cn1c2cccc1=O)C(=O)OC (some centres not stated) | 1.3 | 2.8 | -3.6 | 3.2 | 14.8 | -1.8 | x | x
O=C(c1cc2cc(Cl)ccc2[nH]1)N1CCC2(CC1)OCCO2 | 3.7 | 3.9 | 0.6 | 0.1 | -84.4* | 13.7 | x | x | JMH597 growth=17.7;BB721 lum counter=96.4*;BB721 growth=15.4;JMH597 AI-2 mod=97.5*
COc1ccc(N/N=C/c2c(O)n(-c3ccc(C)c(C)c3)c(=O)[nH]c2=O)cc1 | 0.8 | -1.5 | -2.0 | 18.9* | 6.4 | -5.2 | 28.9* | -5.8
O=C(O)CC1OCC=C2CN3CCC45C6=CC(=O)C(=O)C([N+](=O)[O-])=C6NC4C1C2CC35 (configuration not stated) | 0.4 | x | x | 35.0* | 11.1 | -4.2 | 71.6* | -1.7
O=C(O)CC1OCC=C2CN3CCC45c6ccccc6NC4C1C2CC35 (configuration not stated) | -0.8 | 0.0 | 0.1 | 0.0 | 4.0 | -3.5 | x | x
CCOC(=O)c1c(C)[nH]c(C)c1C(=O)C(Cc1ccccc1)N(C)C (configuration not stated) | 2.0 | -0.6 | 0.4 | 22.1* | 3.9 | -1.4 | -0.9 | -5.9
O=C1NC(=O)C(=Cc2cccc(OCCOc3ccccc3)c2)C(=O)N1 | 4.1 | 4.9 | 2.1 | 3.0 | -45.3 | 16.7 | x | x
CCOC(=O)c1c(NS(=O)(=O)c2ccccc2)n(CCCOC)c2nc3ccccc3nc12 | -0.5 | -3.7 | 3.2 | 22.2* | 13.9 | 9.2 | 6.7 | -4.2
O=[N+]([O-])c1cccc(NP(=O)(N2CC2)N2CC2)c1 | -0.6 | 0.4 | -1.9 | x | x | x | x | x
O=C(COC(=O)Cc1ccccc1)Nc1ccc(SC(F)F)cc1 | 1.8 | 0.1 | -1.3 | 0.6 | -91.5* | -4.1 | x | x | JMH597 growth=29.8;BB721 lum counter=94.4*;BB721 growth=-39.2;JMH597 AI-2 mod=99.5*
CN(C)C(Cc1ccccc1)C(=O)c1ccccc1 (configuration not stated) | 4.7 | -1.7 | 0.0 | -4.2 | 16.8 | 0.1 | x | x
CCC1(c2ccc(-c3ccccc3)cc2)C(=O)NC(=O)NC1=O | -0.7 | -0.3 | 0.2 | -2.2 | -90.1* | -5.2 | x | x | JMH597 growth=26.2;BB721 lum counter=97.8*;BB721 growth=40.3;JMH597 AI-2 mod=98.3*
CC1([N+](=O)[O-])COP(=O)(Nc2cccc(Br)c2)OC1 (configuration not stated) | 0.3 | 3.0 | -0.3 | x | x | x | x | x
CCCCCn1c(NC(=O)c2ccco2)c(C(=O)OCC)c2nc3ccccc3nc21 | 1.4 | x | x | 4.6 | -23.4 | 17.6 | x | x
CN1CCN(c2cccc3c2C(=O)c2ccccc2C3=O)CC1 | -4.6 | 2.7 | -7.3 | 19.0* | 28.4 | -24.6 | 20.2* | 1.5
Cc1ccc(N2C(=O)NC(=O)/C(=C\C=C\c3ccco3)C2=O)cc1C | 8.4* | 3.9 | -2.7 | 4.0 | 11.2 | 89.8 | x | x | GAA30 FXN cntr=-52.4;FXN GAA850 conf=-4.4
COC(=O)C1=C(c2ccc(OC)c(OC)c2)C[C@@H]2CC[C@H]1N2C(=O)NCc1cc(C)oc1C(F)(F)F | -3.3 | 2.3 | -1.4 | x | x | x | x | x
CN1C2CCC1C(C(=O)Oc1ccccc1)C(c1ccc(Cl)cc1)C2 (configuration not stated) | x | -4.8 | -1.3 | x | x | x | x | x
SMILES | FXN GAA850 act | SMARCA2 activ | PG9 binder | HSP90 inh | AI-2 QS mod | HSF1 inh | HSP90 confirm | FLuc counter | others
O=C(c1ccc(-c2ccccc2)cc1)C1CCCN(Cc2ccn[nH]2)C1 (configuration not stated) | 2.1 | 1.4 | 0.9 | 1.9 | -83.7* | -7.3 | x | x | JMH597 growth=2.7;BB721 lum counter=84.3*;BB721 growth=14.0;JMH597 AI-2 mod=91.0*
Cc1ccc(-n2c(O)c(/C=N/Nc3ccccc3)c(=O)[nH]c2=O)cc1C | x | -1.2 | -4.9 | 1.5 | 1.1 | 3.8 | x | x
CO[C@H]1C=CCCC=CC(=O)O[C@H]([C@H](C)C(=O)CCCC2CC(=O)NC(=O)C2)C(C)=C[C@@H](C)[C@@H]1O | x | -1.8 | 0.0 | x | x | x | x | x
CC(C)(C)NC(=O)C1CN=C(c2ccccc2)c2cc(Cl)ccc2N1C(=O)C1CCC1 (configuration not stated) | x | -3.5 | x | x | x | x | x | x
CCC1(c2ccccc2)C(=O)NC(=O)NC1=O | 2.0 | -4.5 | -0.2 | x | x | x | x | x
Fc1ccc2nc(-c3ccc(CN4CCC(n5nnc6ccccc65)CC4)cc3)c(-c3ccccc3)nc2c1 | x | -1.9 | 4.0 | x | x | x | x | x
COCCCn1c(N)c(C(=O)OCCOC)c2nc3ccccc3nc21 | 1.8 | -1.0 | 1.8 | 22.1* | 41.3 | 1.1 | -2.0 | -4.1
CNC(=O)Oc1ccc(-c2cn3cc(C)ccc3n2)cc1 | 0.3 | 3.9 | -1.4 | 55.7* | -1.4 | 2.2 | 67.9* | 51.7*
